Measured values: PubChem BioAssay (NCATS)
Results filed as inconclusive are left out. Unmarked numbers belong to inactive results. The source made the active and inactive calls. The call rests on the fitted dose curve; in most records, active means well fitted inhibition curve with a large enough effect; inconclusive means small, poorly fitted or top-dose-only effect; inactive means flat fitted curve, though single readings scatter.

experiment: qHTS to identify inhibitors of the type 1 interferon - major histocompatibility complex class I in skeletal muscle: primary screen against the NCATS Pharmaceutical Collection (AID 1347407); settings: human skeletal muscle cells, IFN-b-induced MHC-I HiBiT luminescence, 24 h; series mostly up to 45.9 µM; activity change, negative = inhibition: at the top concentration
In short: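 Immortalized human myoblasts (C25cl48) with HiBiT knocked into endogenous HLA-B*08:01 were stimulated with 4.0 ng/ml IFN-beta and treated with compounds ([…] top 46 uM) for 24 hrs at 37 C. HiBiT lytic luminescence read.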
On the % scale 0 is the no-effect control and ±100 the full control effect; potency means the concentration at half of the fitted maximal effect.

Compound	activity change, negative = inhibition	Potency
c1ccc(C2CC2)c(OCC2=NCCN2)c1	9.84%	
C[C@@H]1O[C@@H](O[C@H]2C[C@@H](O)[C@]3(CO)[C@H]4[C@H](O)C[C@]5(C)[C@@H](C6=CC(=O)OC6)CC[C@]5(O)[C@@H]4CC[C@]3(O)C2)[C@H](O)[C@H](O)[C@H]1O		52.8 nM (active)
CCC1(C2=NCCN2)Cc2ccccc2O1 (centres undefined)	-4.7%	
CC(=O)[C@H]1CC[C@H]2[C@@H]3CC[C@H]4C[C@](C)(O)CC[C@]4(C)[C@H]3CC[C@]12C	-8.58%	
Nc1ccncc1	-9.11%	
COc1ccccc1N1CCNCC1	-17.7%	
N#CC(C#N)=Cc1ccc(O)c(O)c1	13.7%	
NCCc1cc(O)c(O)cc1O	-21.8%	
CCCN1CCC[C@@H]2Cc3nc(N)ncc3C[C@H]21	3.85%	
CN(C)CCc1ccc(O)cc1	6.88%	
NCC(O)c1ccc(O)cc1 (centres undefined)	-4.64%	
Cc1ccc(S(=O)(=O)N[C@@H](CCCCN)C(=O)CCl)cc1	6.55%	
Cn1c(CCCC(=O)O)nc2cc(N(CCCl)CCCl)ccc21	14.8%	
CC[C@@H](CO)NC(=O)[C@@H]1C=C2c3cccc4[nH]cc(c34)C[C@H]2N(C)C1	-3.96%	
NCC(CC(=O)O)c1ccc(Cl)cc1 (centres undefined)	3.65% [at 0.727 µM]	
CCCN1CCC[C@@H]2Cc3[nH]ncc3C[C@H]21	4.85%	
CC[C@@H](CO)NC(=O)[C@@H]1C=C2c3cccc4c3c(cn4C)C[C@H]2N(C)C1	-0.128%	
O=C1NCN(c2ccccc2)C12CCN(CC1COc3ccccc3O1)CC2 (centres undefined)	2.27%	
Cc1cccc(C)c1NC(=O)CN1CCCC1=O	-15%	
